# Measurements: the supplement of paper PMC3334620
# In all, about 33,000 sequences were measured (“E-score (-0.5 to 0.5)”: median about -0.035, highest 2% from about 0.34 on). Only a selection was taken, and the highest values are over-represented in it overall.
# Molecular target: T1, Mot3 (UniProt P54785)
# T1 sequence: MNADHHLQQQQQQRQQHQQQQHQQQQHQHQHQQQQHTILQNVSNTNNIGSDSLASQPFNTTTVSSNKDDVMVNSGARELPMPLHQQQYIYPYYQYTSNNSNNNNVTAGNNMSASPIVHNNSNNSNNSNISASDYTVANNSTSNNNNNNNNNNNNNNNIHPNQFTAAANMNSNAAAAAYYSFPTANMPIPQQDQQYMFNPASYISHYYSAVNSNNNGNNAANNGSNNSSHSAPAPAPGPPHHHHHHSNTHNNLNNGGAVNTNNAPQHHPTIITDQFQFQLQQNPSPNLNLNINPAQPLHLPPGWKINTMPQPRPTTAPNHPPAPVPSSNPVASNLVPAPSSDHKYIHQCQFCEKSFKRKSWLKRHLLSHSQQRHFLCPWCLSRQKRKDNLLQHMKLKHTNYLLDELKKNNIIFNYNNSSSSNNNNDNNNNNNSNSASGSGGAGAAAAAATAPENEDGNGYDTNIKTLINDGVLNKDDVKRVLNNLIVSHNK
# Assay: PBM E-score (8-mer binding enrichment) (E-score (-0.5 to 0.5)); higher = stronger / more preferred TF binding
# Settings: protein concentration: 200 nM; construct: GST-full length
# Method: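 Universal 'all 10-mer' protein binding microarrays (Agilent AMADID 015681) probed with GST-tagged S. cerevisiae TFs (full-length or DBD) made by in vitro transcription/translation (PURExpress), about 100-200 nM. Bound TF was detected with fluorescent anti-GST. Each ungapped 8-mer (which stands for itself and its reverse complement) is scored by the PBM enrichment score (E-score), a modified Wilcoxon-Mann-Whitney statistic from -0.5 to +0.5, computed with the Universal PBM Analysis Suite. Scale: above 0.35 generally sequence-specific binding.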
row,Sequence,PBM E-score
1,ACTGAATC,-0.0804
2,AACCAGGT,-0.172
3,GTAGGATA,0.185
4,ATTTAACC,0.0628
5,ACCTAAGC,0.0128
6,TACCTGCA,0.403
7,TAAGGATA,-0.102
8,AAATGCCC,-0.192
9,CCGTGTGA,0.277
10,GCCCAACA,0.146
11,GTAAGGAC,-0.194
12,CTTTTCCC,-0.0316
13,CCTGTGCG,0.185
14,GCCGTTAC,-0.13
15,GCGTGTAA,0.431
16,CCGGGGTC,-0.135
17,TACATGGA,0.346
18,CATCTTAA,0.0785
19,AAGCCTTA,-0.147
20,GCTGTGAC,-0.128
21,CTACACAG,0.348
22,ATACCTTA,-0.0699

row,Sequence,PBM E-score
1,TACCCAAA,0.11
2,ACTTAAGG,0.157
3,TCATTACA,0.359
4,ATAATTAC,0.258
5,ATTCCATG,0.0576
6,ATCATGTA,0.392
7,AAATACAA,0.281
8,ACCCGCAA,-0.0644
9,AAGTTTAA,0.068
10,AATTTTAT,0.0903
11,GCATTTGA,0.0576
12,CGGTACCC,-0.277
13,AGGAAACT,0.421
14,GCTTAACA,0.229
15,ACGGCAAG,-0.116
16,AAGCTATA,-0.00123
17,AGGAAAAA,0.352
18,TAGGTACA,0.36
19,AAGGAATT,-0.0259
20,CCAGCTTC,-0.187
21,GACTCCTA,-0.00028
22,AATACACA,0.389

row,Sequence,PBM E-score
1,ACAGGCTC,0.404
2,CTGCCTTC,0.2
3,CTACATCA,0.112
4,TATAGGAA,0.412
5,TGTTATAA,0.35
6,GCCTTGTA,0.354
7,ATTTCCTG,0.41
8,ACTACATC,0.173
9,AGTGCCCA,0.137
10,AGGCCTCA,-0.247
11,GCCTTGCA,-0.00236
12,CACCTTAA,0.0232
13,AGTGTACA,0.273
14,ACTTTACA,0.313
15,CGATTAAG,0.108
16,CGACTAGA,-0.0287
17,GAGGAAAC,-0.027
18,CATCTACA,0.262
19,AGCATGTC,0.218
20,CGGCACAG,-0.274
21,ATCAAAAC,-0.118
22,GAGGAGGC,-0.0566

row,Sequence,PBM E-score
1,TCATTAGA,0.0474
2,AAGGGGGC,-0.138
3,AACAGCAA,0.0647
4,AAATTACT,0.138
5,ACACAAGT,0.164
6,ATGCTCTG,-0.203
7,CCTAGGAA,0.018
8,GGAAGGCC,-0.214
9,GCCGCTAA,-0.0753
10,AGGAAATA,0.368
11,ATTACCTA,0.332
12,GACTGGAA,-0.213
13,CAAGGACC,0.0666
14,ATCGAAAG,-0.0284
15,CCATCCGC,-0.164
16,TCTATTCA,0.165
17,GTGTTTTA,0.219
18,CTACAGAC,0.0592
19,ACATGTCG,0.246
20,AAGCTAGT,-0.004
